Our source for the residual activity values is ChEMBL document CHEMBL2218924, “A broad activity screen in support of a chemogenomic map for kinase signalling research and drug discovery” (Biochem J, 2013).

Assay [1] deals with T1, Ephrin type-B receptor 1 (Homo sapiens) (UniProt P54762).
T1 sequence (whole entry): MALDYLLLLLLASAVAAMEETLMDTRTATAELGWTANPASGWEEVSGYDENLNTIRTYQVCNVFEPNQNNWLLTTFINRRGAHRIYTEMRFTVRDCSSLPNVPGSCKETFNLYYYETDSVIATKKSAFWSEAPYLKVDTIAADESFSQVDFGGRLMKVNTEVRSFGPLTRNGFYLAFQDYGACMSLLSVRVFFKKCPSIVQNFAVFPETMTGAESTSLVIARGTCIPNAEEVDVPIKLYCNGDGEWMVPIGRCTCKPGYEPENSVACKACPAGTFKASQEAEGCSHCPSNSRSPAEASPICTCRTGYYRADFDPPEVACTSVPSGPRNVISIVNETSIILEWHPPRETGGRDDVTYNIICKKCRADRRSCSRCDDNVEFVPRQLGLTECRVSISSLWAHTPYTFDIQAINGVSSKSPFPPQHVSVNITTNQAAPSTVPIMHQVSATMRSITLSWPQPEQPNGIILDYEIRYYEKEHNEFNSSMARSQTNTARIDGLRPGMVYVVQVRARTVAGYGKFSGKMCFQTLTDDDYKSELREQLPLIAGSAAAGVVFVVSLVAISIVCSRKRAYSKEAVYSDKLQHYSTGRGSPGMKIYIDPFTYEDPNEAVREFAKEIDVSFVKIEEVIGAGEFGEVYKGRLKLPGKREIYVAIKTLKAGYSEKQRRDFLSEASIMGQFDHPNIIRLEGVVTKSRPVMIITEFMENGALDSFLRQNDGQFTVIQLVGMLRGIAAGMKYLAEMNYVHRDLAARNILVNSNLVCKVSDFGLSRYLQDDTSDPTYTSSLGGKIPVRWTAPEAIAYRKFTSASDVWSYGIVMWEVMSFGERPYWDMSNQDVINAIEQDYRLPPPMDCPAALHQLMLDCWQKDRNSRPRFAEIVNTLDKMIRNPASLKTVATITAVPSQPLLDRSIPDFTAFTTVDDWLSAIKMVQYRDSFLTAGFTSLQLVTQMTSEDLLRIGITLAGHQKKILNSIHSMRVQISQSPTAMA
The settings on record: at 10 µM.

Assay [2] concerns the target T2, Ephrin type-B receptor 2 (Homo sapiens) (UniProt P29323).
T2 sequence (whole entry): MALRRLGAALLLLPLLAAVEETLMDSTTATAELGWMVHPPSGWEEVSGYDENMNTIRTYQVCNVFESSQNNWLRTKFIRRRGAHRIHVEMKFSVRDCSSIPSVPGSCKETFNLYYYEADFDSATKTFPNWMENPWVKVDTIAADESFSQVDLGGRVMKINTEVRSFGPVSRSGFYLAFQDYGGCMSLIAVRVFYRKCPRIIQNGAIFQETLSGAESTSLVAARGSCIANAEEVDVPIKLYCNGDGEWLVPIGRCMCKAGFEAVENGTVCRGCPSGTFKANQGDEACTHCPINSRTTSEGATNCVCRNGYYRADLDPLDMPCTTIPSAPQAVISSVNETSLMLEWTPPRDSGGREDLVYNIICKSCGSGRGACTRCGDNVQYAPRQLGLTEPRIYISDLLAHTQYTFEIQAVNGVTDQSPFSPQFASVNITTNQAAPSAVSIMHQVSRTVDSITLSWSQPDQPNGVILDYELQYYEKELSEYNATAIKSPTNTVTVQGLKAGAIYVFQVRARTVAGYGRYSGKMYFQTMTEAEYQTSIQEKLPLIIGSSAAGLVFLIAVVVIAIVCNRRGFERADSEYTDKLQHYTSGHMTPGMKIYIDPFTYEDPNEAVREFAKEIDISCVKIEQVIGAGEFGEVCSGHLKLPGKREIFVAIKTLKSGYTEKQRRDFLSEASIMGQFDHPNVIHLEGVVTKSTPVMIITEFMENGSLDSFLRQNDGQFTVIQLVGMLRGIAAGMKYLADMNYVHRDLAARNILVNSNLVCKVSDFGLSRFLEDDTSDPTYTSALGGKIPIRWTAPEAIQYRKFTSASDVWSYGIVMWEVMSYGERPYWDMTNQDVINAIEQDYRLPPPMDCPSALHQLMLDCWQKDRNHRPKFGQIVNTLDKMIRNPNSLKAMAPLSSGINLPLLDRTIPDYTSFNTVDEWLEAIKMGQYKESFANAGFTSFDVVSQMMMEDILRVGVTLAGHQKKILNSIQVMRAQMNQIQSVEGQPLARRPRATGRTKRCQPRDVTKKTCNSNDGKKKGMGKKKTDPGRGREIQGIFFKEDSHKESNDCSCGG
The settings on record: at 1 µM.

Assay [3] addresses T2, Ephrin type-B receptor 2 (Homo sapiens). Conditions: at 10 µM; call rule not given here.
Assay [4] deals with T3, Ephrin type-B receptor 3 (Homo sapiens) (UniProt P54753).
T3 sequence (whole entry): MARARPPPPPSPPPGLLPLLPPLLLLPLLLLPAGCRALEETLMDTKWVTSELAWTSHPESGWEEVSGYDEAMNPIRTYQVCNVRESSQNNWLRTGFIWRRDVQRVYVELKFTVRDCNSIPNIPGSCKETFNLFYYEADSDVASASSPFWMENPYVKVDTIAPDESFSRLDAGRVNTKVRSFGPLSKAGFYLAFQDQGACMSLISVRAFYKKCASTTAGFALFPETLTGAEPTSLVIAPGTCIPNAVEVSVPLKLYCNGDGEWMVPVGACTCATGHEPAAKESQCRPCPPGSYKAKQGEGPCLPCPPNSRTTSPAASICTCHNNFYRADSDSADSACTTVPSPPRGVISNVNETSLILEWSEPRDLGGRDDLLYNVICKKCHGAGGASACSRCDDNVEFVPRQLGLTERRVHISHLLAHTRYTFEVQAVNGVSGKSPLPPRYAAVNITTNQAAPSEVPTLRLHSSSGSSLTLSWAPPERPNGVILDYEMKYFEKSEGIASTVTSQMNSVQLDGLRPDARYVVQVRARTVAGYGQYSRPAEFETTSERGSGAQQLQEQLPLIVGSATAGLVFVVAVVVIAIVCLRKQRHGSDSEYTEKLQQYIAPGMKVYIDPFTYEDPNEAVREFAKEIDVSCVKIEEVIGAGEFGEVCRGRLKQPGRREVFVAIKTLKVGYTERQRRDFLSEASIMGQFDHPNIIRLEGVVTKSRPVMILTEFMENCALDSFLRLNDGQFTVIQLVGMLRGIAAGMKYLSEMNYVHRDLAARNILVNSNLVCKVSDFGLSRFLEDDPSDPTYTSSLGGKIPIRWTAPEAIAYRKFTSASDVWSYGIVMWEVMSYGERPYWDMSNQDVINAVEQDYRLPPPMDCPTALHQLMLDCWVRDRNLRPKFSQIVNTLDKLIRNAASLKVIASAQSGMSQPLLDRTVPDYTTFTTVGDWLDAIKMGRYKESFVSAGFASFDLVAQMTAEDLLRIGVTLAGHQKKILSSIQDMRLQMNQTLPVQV
The settings on record: at 1 µM.

Assay [5] deals with T3, Ephrin type-B receptor 3 (Homo sapiens). Conditions: at 10 µM.
Assay [6] addresses T4, Ephrin type-B receptor 4 (Homo sapiens) (UniProt P54760).
T4 sequence (whole entry): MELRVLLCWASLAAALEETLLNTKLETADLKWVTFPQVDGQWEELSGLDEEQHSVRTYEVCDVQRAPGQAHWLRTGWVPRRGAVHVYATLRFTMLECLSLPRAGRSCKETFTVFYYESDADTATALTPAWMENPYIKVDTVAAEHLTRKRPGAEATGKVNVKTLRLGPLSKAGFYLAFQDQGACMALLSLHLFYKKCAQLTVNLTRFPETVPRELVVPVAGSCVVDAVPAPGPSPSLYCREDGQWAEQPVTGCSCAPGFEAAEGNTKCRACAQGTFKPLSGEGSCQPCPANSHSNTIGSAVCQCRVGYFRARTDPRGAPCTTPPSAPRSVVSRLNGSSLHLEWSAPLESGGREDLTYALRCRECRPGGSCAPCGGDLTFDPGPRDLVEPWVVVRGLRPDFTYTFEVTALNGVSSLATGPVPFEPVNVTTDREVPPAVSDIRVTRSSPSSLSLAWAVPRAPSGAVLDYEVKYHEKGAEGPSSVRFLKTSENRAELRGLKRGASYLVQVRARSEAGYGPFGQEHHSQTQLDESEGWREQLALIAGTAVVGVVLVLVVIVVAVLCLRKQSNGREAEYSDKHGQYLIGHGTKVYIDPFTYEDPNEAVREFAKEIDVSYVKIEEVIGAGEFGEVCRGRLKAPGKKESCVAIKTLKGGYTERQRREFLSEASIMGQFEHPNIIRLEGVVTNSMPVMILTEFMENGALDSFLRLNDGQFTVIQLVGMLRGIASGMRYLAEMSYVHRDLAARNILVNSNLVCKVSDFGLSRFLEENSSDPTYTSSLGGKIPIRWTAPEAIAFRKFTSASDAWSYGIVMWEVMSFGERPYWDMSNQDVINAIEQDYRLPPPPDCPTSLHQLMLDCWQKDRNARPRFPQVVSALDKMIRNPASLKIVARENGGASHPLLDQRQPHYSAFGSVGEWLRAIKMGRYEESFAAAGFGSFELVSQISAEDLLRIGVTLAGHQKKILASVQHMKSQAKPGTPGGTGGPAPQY
Conditions: at 1 µM.

Assay [7] concerns the target T4, Ephrin type-B receptor 4 (Homo sapiens). The settings on record: at 10 µM.
Assay [8] deals with Receptor tyrosine-protein kinase erbB-4 (Homo sapiens) (UniProt Q15303). Conditions: at 1 µM.
Receptor tyrosine-protein kinase erbB-4 (Homo sapiens), sequence (Q15303 whole entry): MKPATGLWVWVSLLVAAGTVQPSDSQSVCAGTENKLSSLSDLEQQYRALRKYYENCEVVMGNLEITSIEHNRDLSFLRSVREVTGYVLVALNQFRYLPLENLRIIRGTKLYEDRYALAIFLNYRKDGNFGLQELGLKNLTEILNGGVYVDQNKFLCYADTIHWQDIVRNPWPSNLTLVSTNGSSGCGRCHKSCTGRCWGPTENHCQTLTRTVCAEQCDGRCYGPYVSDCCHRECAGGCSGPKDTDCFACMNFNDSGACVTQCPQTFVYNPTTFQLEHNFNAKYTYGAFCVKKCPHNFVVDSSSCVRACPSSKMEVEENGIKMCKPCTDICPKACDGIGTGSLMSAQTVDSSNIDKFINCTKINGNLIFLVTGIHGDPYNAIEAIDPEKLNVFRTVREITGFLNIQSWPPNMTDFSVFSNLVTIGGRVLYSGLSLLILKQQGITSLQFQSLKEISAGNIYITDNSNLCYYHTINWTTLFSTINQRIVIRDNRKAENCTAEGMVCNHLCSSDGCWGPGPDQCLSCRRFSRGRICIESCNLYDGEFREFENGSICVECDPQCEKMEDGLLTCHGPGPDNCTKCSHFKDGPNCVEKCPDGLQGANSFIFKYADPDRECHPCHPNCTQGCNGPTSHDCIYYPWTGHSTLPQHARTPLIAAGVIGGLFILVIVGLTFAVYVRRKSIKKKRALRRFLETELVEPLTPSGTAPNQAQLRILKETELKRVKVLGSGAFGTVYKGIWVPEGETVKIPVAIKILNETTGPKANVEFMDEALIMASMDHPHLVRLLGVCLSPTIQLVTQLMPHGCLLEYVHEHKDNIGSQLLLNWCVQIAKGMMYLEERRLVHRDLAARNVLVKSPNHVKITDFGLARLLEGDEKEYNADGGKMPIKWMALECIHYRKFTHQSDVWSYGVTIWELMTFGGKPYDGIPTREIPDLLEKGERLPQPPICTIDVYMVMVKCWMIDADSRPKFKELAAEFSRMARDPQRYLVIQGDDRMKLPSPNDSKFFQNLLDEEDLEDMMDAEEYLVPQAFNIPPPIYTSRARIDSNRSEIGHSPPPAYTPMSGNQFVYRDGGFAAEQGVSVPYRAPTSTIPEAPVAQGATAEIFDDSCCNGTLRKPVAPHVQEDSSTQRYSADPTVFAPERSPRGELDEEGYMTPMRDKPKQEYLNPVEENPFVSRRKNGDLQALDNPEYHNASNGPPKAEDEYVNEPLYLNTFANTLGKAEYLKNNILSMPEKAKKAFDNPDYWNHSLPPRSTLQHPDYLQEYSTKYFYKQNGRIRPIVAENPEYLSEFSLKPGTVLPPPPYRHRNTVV
Assay [9] shares this target. The settings on record: at 10 µM.
The target in assay [10] is Focal adhesion kinase 1 (Homo sapiens) (UniProt Q05397). Conditions: at 1 µM.
Focal adhesion kinase 1 (Homo sapiens), sequence (Q05397 2-1052 limits assumed): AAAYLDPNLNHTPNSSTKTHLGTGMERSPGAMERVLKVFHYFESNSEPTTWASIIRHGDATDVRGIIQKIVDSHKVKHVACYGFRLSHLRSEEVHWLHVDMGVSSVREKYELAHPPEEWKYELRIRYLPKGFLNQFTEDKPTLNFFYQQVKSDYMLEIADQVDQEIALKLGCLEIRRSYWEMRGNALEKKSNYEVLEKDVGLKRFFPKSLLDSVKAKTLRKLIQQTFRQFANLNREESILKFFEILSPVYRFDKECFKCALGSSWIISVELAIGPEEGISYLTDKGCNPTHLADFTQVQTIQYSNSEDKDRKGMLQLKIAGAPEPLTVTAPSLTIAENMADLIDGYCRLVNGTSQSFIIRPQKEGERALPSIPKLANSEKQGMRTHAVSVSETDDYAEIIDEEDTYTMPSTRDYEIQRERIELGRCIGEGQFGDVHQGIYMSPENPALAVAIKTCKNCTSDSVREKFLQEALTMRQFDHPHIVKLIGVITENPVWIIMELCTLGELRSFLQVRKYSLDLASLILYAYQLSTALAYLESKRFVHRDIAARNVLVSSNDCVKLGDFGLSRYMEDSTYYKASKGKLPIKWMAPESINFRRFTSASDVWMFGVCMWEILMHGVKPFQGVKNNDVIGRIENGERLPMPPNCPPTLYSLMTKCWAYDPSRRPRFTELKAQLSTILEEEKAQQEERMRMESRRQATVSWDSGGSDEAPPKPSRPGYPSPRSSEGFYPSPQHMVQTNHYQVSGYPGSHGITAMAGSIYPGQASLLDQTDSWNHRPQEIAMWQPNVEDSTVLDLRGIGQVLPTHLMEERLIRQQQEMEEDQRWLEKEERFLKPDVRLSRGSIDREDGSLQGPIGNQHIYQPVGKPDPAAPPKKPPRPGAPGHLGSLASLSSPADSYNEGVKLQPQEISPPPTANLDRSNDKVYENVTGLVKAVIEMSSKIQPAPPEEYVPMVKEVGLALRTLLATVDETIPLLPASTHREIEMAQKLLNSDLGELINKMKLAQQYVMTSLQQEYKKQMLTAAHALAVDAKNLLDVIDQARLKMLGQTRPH

In the case of `Cc1ccc(NC2=CC(=O)c3sc(C)nc3C2=O)cc1`, the residual activity was 97% in assay [1]; 123% in assay [2]; 121% in assay [3]; 104% (inactive) in assay [4]; 99% in [5]; 98% in [6]. The residual activity in assay [7] came to 96%; in assay [8], 77%; in assay [9], 88%; in [10], 96%.

Usually residual activity stands for the signal under treatment as a percentage of the control signal.
